Reference: the supplement of paper PMC7366291
Counter-ions that a name gives are not always drawn. ± gives the standard deviation or the standard deviation of the averaged measurements.

What was measured:
Conditions in all cases: 25 µM; exposure: 24-48 hpf
[1] = system: Danio rerio Tg(wt1b:EGFP) embryo, pronephros; assay: glomerular separation, fold change vs DMSO control; higher = glomeruli further apart (abnormal)
Procedure, shortened: (§1)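 Distances and angles describing the pronephros were computed by a Fiji macro from 16 reference points set manually on maximum projections of dorsal images. These images came from dechorionated Tg(wt1b:EGFP) zebrafish embryos held in agarose-filled 96-well plates after exposure to 25 μM compound in 0.5% DMSO, in HEPES-buffered E3 with 0.003% PTU, from 24 to 48 hpf at 28.5°C. Any value more than 2 SD from the feature mean was excluded. Features are stated as fold change relative to the mean of same-day DMSO-treated embryos.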

[2] = system: Danio rerio Tg(wt1b:EGFP) embryo, pronephros; assay: glomerular width (mean of left and right), fold change vs DMSO control; higher = wider glomerulus
Procedure, shortened: as §1

[3] = system: Danio rerio Tg(wt1b:EGFP) embryo, pronephros; assay: fraction of imaged embryos annotated as normal kidney; higher = less nephrotoxic; extreme values may be limits of the assay
Procedure, shortened: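 From 24 to 48 hpf at 28.5°C, dechorionated Tg(wt1b:EGFP) zebrafish embryos in 12-well plates were kept in 5 mM HEPES-buffered E3 with 0.003% PTU, 0.5% DMSO and 25 μM compound. Pronephroi were imaged by widefield fluorescence at 470 nm and judged by eye from maximum projections. Reported is the proportion of embryos per treatment in the normal-kidney category.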

[4] = system: Danio rerio Tg(wt1b:EGFP) embryo, pronephros; assay: pronephric angle neck segment to proximal convoluted tubule (mean of left and right), fold change vs DMSO control; higher = larger pronephric angle
Procedure, shortened: as §1

## COc1cccc(N(C)C(=S)Oc2ccc3c(c2)CCCC3)n1 [Liranaftate]
[1]
  glomerular separation: 1.14 ± 0.62
[2]
  glomerular width: 1.025 ± 0.0045
[3]
  fraction of imaged embryos annotated as normal kidney: 0.667
[4]
  pronephric angle neck segment: 1.06 ± 0.033

## CCCCc1ccc2[nH]c(NC(=O)OC)nc2c1 [Parbendazole]
[1]
  glomerular separation: 2.51 ± 0.79
[2]
  glomerular width: 0.5042 ± 0.0026
[3]
  fraction of imaged embryos annotated as normal kidney: 0
[4]
  pronephric angle neck segment: 1.81 ± 0.054

## CN(Cc1ccc(C(C)(C)C)cc1)Cc1cccc2ccccc12 [Butenafine Hydrochloride]
[1]
  glomerular separation: 0.932 ± 0.4
[2]
  glomerular width: 0.9818 ± 0.007
[3]
  fraction of imaged embryos annotated as normal kidney: 0.909
[4]
  pronephric angle neck segment: 1.05 ± 0.12

## C=CCOC(Cn1ccnc1)c1ccc(Cl)cc1Cl (centres undefined) [Enilconazole]
[1]
  glomerular separation: 0.575 ± 0.22
[2]
  glomerular width: 1.12 ± 0.024
[3]
  fraction of imaged embryos annotated as normal kidney: 1
[4]
  pronephric angle neck segment: 1.1 ± 0.062

## CN(C)CC/C=C1\c2ccccc2CSc2ccccc21 [Dosulepin hydrochloride]
[1]
  glomerular separation: 1.15 ± 0.25
[2]
  glomerular width: 0.981 ± 0.048
[3]
  fraction of imaged embryos annotated as normal kidney: 0.833
[4]
  pronephric angle neck segment: 0.995 ± 0.03

## COC(=O)Nc1nc2cc([S+]([O-])c3ccccc3)ccc2[nH]1 (centres undefined) [Oxfendazol]
[1]
  glomerular separation: 1.06 ± 0.33
[2]
  glomerular width: 1.05 ± 0.043
[3]
  fraction of imaged embryos annotated as normal kidney: 0.833
[4]
  pronephric angle neck segment: 1.036 ± 0.006

## Nc1ccc(C(=O)O)c(O)c1 [4-aminosalicylic acid]
[1]
  glomerular separation: 0.608 ± 0.17
[2]
  glomerular width: 0.9604 ± 0.008
[3]
  fraction of imaged embryos annotated as normal kidney: 0.833
[4]
  pronephric angle neck segment: 0.995 ± 0.018

## COc1ccc2c(c1)C(=O)N(CCc1ccc(S(=O)(=O)NC(=O)NC3CCCCC3)cc1)C(=O)C2(C)C [Gliquidone]
[1]
  glomerular separation: 1.07 ± 0.54
[2]
  glomerular width: 0.883 ± 0.011
[3]
  fraction of imaged embryos annotated as normal kidney: 1
[4]
  pronephric angle neck segment: 1.12 ± 0.039

## Cc1nnc(NS(=O)(=O)c2ccc(N)cc2)s1 [Sulfamethizole]
[1]
  glomerular separation: 0.838 ± 0.34
[2]
  glomerular width: 1.06 ± 0.087
[3]
  fraction of imaged embryos annotated as normal kidney: 0.667
[4]
  pronephric angle neck segment: 1.06 ± 0.028

## OCCN1CCN(CCCN2c3ccccc3Sc3ccc(C(F)(F)F)cc32)CC1 [Fluphenazine dihydrochloride]
[1]
  glomerular separation: 1.03 ± 0.53
[2]
  glomerular width: 1.07 ± 0.02
[3]
  fraction of imaged embryos annotated as normal kidney: 0.833
[4]
  pronephric angle neck segment: 0.932 ± 0.013

## CCCCOC(=O)c1ccc(O)cc1 [Butylparaben]
[1]
  glomerular separation: 1.67 ± 0.4
[2]
  glomerular width: 0.994 ± 0.022
[3]
  fraction of imaged embryos annotated as normal kidney: 0.5
[4]
  pronephric angle neck segment: 1.11 ± 0.038
